Hits are enriched below; roughly 3.4% of the tested compounds scored in any of these assays.
SMARCA2 activ – activators of SMARCA2 function; MG213 cells, MMTV-luciferase reporter, dexamethasone, overnight; activation, % at 9.1 µM; 370,000 tested, 1% active; AID 652017; in the data active = activation above about 7.8%;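 also: 0% = vehicle wells and 100% = reference activator wells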
HSP90 refold inh – inhibitors of HSP90 luciferase refolding in rabbit reticulocyte lysate. luciferase refolding luminescence, 3 h. inhibition, % at 5.6 µM. 290,000 tested, 0.91% active;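 active = inhibition above the screen-wide mean plus 3 SD, computed separately per campaign, cut at about 16% in these data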;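 also: 0% = DMSO wells and 100% = 60 µM geldanamycin wells; inhibitors lower the luminescence because luciferase stays unfolded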
PG9 binder – small molecules binding HIV-1 gp120 antibody PG9. TR-FRET gp120-PG9 antibody binding. inhibition, % at 6.7 µM. 360,000 tested, 0.43% active. AID 624416; in the data active = inhibition above about 8.5%
HSF1 inh – HSF1 inhibition. 300,000 tested, 0.77% active. NIH3T3-HGL HSE-luciferase, MG132-induced, luminescence 8 h; stronger effect = lower value. activity change, negative = inhibition, % at 7.5 µM (by protocol);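 active = more than half of replicate wells show activity change below -50%, luminescence cut by over half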;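 also: luciferase reports HSF-1 transcriptional activity via heat shock element; 0% = median of DMSO wells and -100% = zero luminescence signal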
FXN GAA850 act – increases GAA850 frataxin promoter reporter activity. 360,000 tested, 0.56% active. HEK293 lucGAA850 FXN promoter luciferase reporter, 24 h; percent of 10 µM SAHA response. AID 540364. activation, % at 6 µM;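 active = activation above the average of all compounds screened plus 3 SD, cutoff fixed separately per campaign, cut at about 7.5% in these data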;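 also: 0% = DMSO wells and 100% = 10 µM SAHA wells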
AI-2 QS modul – Vibrio harveyi AI-2 quorum sensing modulation; Vibrio harveyi JMH597 AI-2 luminescence/OD600 ratio, 9 h; stronger effect = lower value; strain lacks LuxN and CqsS sensors; 0 = neutral-control median; activity change, % at 7.5 µM; 300,000 tested, 0.4% active; AID 2094; in the data active = activity change below about -75%, passing the limit was not always enough;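 also: luminescence divided by OD600 gain over 9 h not by final OD600 alone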
PG9 binder conf – confirmation of small molecules binding HIV-1 gp120 antibody PG9; inhibition, % at 6.7 µM; AID 651571; shares compounds with PG9 binder; TR-FRET PG9 antibody binding, biochemical; 1,500 tested, 90% active; in the data active = inhibition above about 9%
PGV04 counter – counter-screen for PG9 binders: binding control antibody PGV04; TR-FRET PGV04 antibody-gp120 binding, biochemical; inhibition, % at 6.7 µM; shares compounds with PG9 binder; 1,500 tested, 95% active; in the data active = inhibition above about 9.5%
* = called active by the depositor; / = no result given.

SMILES	SMARCA2 activ	HSP90 refold inh	PG9 binder	HSF1 inh	FXN GAA850 act	AI-2 QS modul	PG9 binder conf	PGV04 counter
CCCCn1nnnc1C(c1cc2ccccc2o1)N1CCN(c2cc(C)nc3ccccc23)CC1 (configuration not stated)	-3	/	4	/	/	/	/	/
COc1ccc2nc(C)[nH]c(=O)c2c1	1	-4	0	-3	0	-2	/	/
COc1ccccc1CNc1ncnc2cc(Cl)ccc12	-3	1	90*	4	-1	27	91*	93*
CCC(CO)Nc1cccc2c1S(=O)(=O)N(Cc1cn(Cc3ccc(Cl)cc3)nn1)Cc1ccccc1O2 (configuration not stated)	-5	/	/	/	/	/	/	/
O=C(CCn1nnc2ccccc21)Nc1nnc(-c2ccccc2F)s1	0	2	13*	-2	1	3	23*	38*
CC(=O)Nc1ccc(NC(=O)COc2ccc(-c3ccc(C#N)cc3)cc2)cc1	-1	/	9.0*	-4	1	/	12*	18*
Cc1cccc(-c2nsc(SCC(=O)Nc3nccs3)n2)c1	-3	4	10*	15	4	12	9.2*	12*
Cc1cccc(S(=O)(=O)Nc2cccc3c2C(=O)c2ccccc2-3)c1	-4	4	11*	-1	0	-1	15*	17*
COc1ccc(S[C@]2(C(=O)N3CCCC3)CC(=O)N[C@@H]2c2ccc(OC)cc2)cc1	-1	/	/	/	/	/	/	/
Cc1cccc(OCCCCn2c(CO)nc3ccccc32)c1	-2	-1	2	1	2	16	/	/
COC(=O)CSc1nc2cc3c(cc2cc1C#N)OCO3	6	-2	15*	31	4	18	33*	71*
CCOC(=O)c1cc2sc(C)cc2n1CC(=O)Nc1cccc(C)c1C	-2	0	11*	-1	3	3	11*	17*
COc1ccc(/C=N/Nc2ncnc(Cl)c2N)cc1OC	-2	5	-7	2	4	21	/	/
N#Cc1ccc(-c2nc3ccc(Br)cn3c2Cc2ccccc2)cc1	2	/	10*	/	1	/	14*	23*
C(=N\Nc1nc2ccccc2[nH]1)/c1ccncc1	4	13	-8	-13	2	38	/	/
CCC(=O)N(C1=C(NC)C(=O)c2ccccc2C1=O)C(C)C	-8	0	-3	3	-1	1	/	/
CC(=O)C1=C(C)N(Cc2ccc(F)cc2)C(=S)NC1c1ccccc1 (configuration not stated)	-2	/	-3	/	/	/	/	/
COc1ccc2oc(C(=O)Nc3nc(C)cs3)c(C)c2c1	2	/	8.8*	/	5	/	13*	17*
CC(=O)Nc1ccc(-c2cc(-c3ccc(NC(C)=O)cc3)nc(-c3ccc(NC(C)=O)cc3)n2)cc1	1	1	29*	1	2	-1	25*	45*
CCN(CC)c1nc(C)nc2c1sc(=S)n2C	-2	3	0	-7	1	2	/	/
CCC(=O)NC(=S)Nc1ccccc1F	2	1	-2	1	5	16	/	/
Brc1ccc(-c2cn3nc4c(nc3n2)CCCC4)cc1	2	1	-1	14	3	14	/	/
O=C1N(Cc2cccc(Cl)c2)C[C@@H]2C[C@@H](c3cccn3-c3cccnc3)N3CCC[C@@]123	0	1	17*	-2	-4	3	10*	19*
CC(C)C[C@H](NC(=O)C1CC1)C(=O)N1CCC[C@H]1C(=O)NCc1ccccc1	-3	/	-2	/	/	/	/	/
C/C(N)=C(/C#N)C(=O)CSc1nc2ccccc2c(=O)n1-c1ccc(C)c(Cl)c1	-3	-4	45*	-6	1	8	39*	56*
SMILES	SMARCA2 activ	HSP90 refold inh	PG9 binder	HSF1 inh	FXN GAA850 act	AI-2 QS modul	PG9 binder conf	PGV04 counter
CCOC(=O)c1ccccc1NC(=O)Cn1c(=O)n(Cc2ccccc2)c(=O)c2c(C)c(C)sc21	2	0	12*	4	1	15	5	7
CCn1c(SCc2ccc(Cl)cc2)nc2nc3c(cc2c1=O)CCCC3	-1	-5	-1	16	0	4	/	/
O=[N+]([O-])c1ccccc1OCc1nc(-c2cccs2)no1	2	-8	0	27	5	-2	/	/
CCOC(=O)CNC(=S)N(CCCN1CCN(C)CC1)Cc1cccs1	3	-3	13*	-2	3	-8	5	9.8*
COc1ccc(Cn2cc(CN3[C@H](C)COc4cc(Br)ccc4S3(=O)=O)nn2)cc1	-7	/	/	/	/	/	/	/
Cc1c(N2C(=O)C(=O)/C(=C(/O)c3ccc(Br)cc3)C2c2cccnc2)c(=O)n(-c2ccccc2)n1C (configuration not stated)	-1	2	22*	-3	0	12	31*	38*
N#Cc1ccc(Cl)cc1NC(=O)COC(=O)c1ccc2c(c1)OCCO2	-1	3	50*	2	-1	31	40*	69*
COc1ccc(-c2cc(-c3ccc(Br)cc3)nc3ncnn23)cc1OC	0	3	13*	2	0	9	12*	20*
CCc1nonc1NC(=O)c1oc2ccccc2c1C	4	-3	-2	1	4	-1	/	/
O=C1C(=O)N(Cc2cccnc2)C(c2cccc(F)c2)/C1=C(/O)c1ccc2c(c1)OCO2 (configuration not stated)	0	1	21*	11	1	34	44*	52*
FC(F)(F)c1nc(=S)c2ccccc2[nH]1	1	2	17*	/	1	/	11*	9.9*
COc1ccc(CNC(=O)CN(C(=O)c2snc(C(N)=O)c2N)c2ccc(F)cc2)cc1	1	-3	-2	2	-1	8	/	/
COc1cc(NC(=O)Nc2nc(C(N)CCc3ccccc3)cs2)cc(OC)c1OC (configuration not stated)	-1	/	1	/	-1	/	/	/
Cc1nc(-c2ccc(Br)cc2)ccc1C(=O)O	-4	1	14*	-4	-1	27	24*	30*
O=c1c2ccc(Cl)cc2[nH]c(=S)n1Cc1cccnc1	4	2	14*	4	0	19	12*	14*

Bioassay records deposited in PubChem BioAssay by several laboratories.
